± gives the standard deviation.
How the values were obtained:
Conditions in all cases: modulator concentration 10 µM
[1] = tested on: RAW-Dual (murine macrophage reporter line); assay: NF-kB reporter (SEAP) activity fold change vs agonist alone; higher = enhanced NF-kB activity
Procedure, shortened: (§1)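 RAW-Dual murine macrophage reporter cells were seeded at 50 000 per well in 384-well plates and pre-incubated 1 hour at 37 °C with compound pin-transferred to 10 μM final. After 1 hour, a PRR agonist was added and cells incubated overnight. Supernatant NF-κB (SEAP, QUANTI-Blue, 620 nm absorbance) and IRF (Lucia luciferase, QUANTI-Luc, luminescence) signals were divided by the mean agonist-only control on the same plate to give fold change. Two replicate plates were averaged, with errors by propagation.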

[2] = tested on: RAW-Dual (murine macrophage reporter line); assay: IRF reporter (Lucia luciferase) activity fold change vs agonist alone; higher = enhanced IRF activity
Procedure, shortened: as §1

[3] = tested on: RAW-Dual (murine macrophage reporter line); assay: viability score (confluency relative to resting cells, overnight) (fraction); higher = more viable, active = viable (0.7 or more)
Procedure, shortened: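 RAW-Dual macrophages in 384-well plates were incubated overnight with compound, final concentration 10 μM. Confluency images from IncuCyte were processed in IncuCyte software into two masks covering all imaged wells. The viability score is each well's confluency relative to resting cells, and a compound met the cutoff when both masks exceeded 70% of resting cells.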

[4] = agonist: CpG ODN 1826 0.5 ug/mL

Structure (SMILES) | NF-kB reporter [1, 4] | NF-kB reporter ([1]; agonist: LPS 0.1 ug/mL) | NF-kB reporter ([1]; agonist: MPLA […]) | IRF reporter ([2]; agonist: 3'3'-cGAMP 10 ug/mL) | IRF reporter ([2]; agonist: LPS 0.1 ug/mL) | IRF reporter ([2]; agonist: MPLA […]) | viability score [3]
CC(C)(C)C(=O)Oc1ccc(S(=O)(=O)Nc2ccccc2C(=O)NCC(=O)O)cc1 | 0.755 ± 0.05 | 1.07 ± 0.086 | 1.18 ± 0.063 | 1.1 ± 0.064 | 1.09 ± 0.26 | 1.38 ± 0.47 | 0.972 (active)
CNC(=O)[C@H](Cc1ccccc1)NC(=O)[C@H](CC(C)C)[C@H](CSc1cccs1)C(=O)NO | 1.23 ± 0.093 | 1.22 ± 0.13 | 1.01 ± 0.048 | 0.96 ± 0.15 | 1.05 ± 0.15 | 0.947 ± 0.28 | 0.999 (active)
c1ccc2sc(SCCCCSc3nc4ccccc4s3)nc2c1 | 1.11 ± 0.087 | 1.02 ± 0.1 | 0.938 ± 0.035 | 0.953 ± 0.14 | 1.06 ± 0.1 | 0.977 ± 0.17 | 0.998 (active)
Cc1nc2n(c(=O)c1CCN1CCC(c3noc4cc(F)ccc34)CC1)CCCC2 | 0.741 ± 0.18 | 0.982 ± 0.09 | 0.915 ± 0.06 | 0.891 ± 0.036 | 1.13 ± 0.3 | 1.03 ± 0.13 | 1.01 (active)
COc1cc2nccc(Oc3ccc(NC(=O)C4(C(=O)Nc5ccc(F)cc5)CC4)cc3)c2cc1OC.O=C(O)C[C@H](O)C(=O)O | 0.56 ± 0.046 | 0.51 ± 0.026 | 0.696 ± 0.019 | 0.103 ± 0.0071 | 0.317 ± 0.031 | 0.337 ± 0.027 | 0.842 (active)
CCc1ccc2nc(NCCCN3CCOCC3)sc2c1 | 0.924 ± 0.057 | 1.02 ± 0.083 | 0.971 ± 0.058 | 0.866 ± 0.04 | 1.19 ± 0.27 | 1.3 ± 0.34 | 0.99 (active)
CN1CCN(C(=O)C(C)(c2ccccc2)c2ccccc2)CC1 | 0.804 ± 0.063 | 1.1 ± 0.062 | 0.946 ± 0.056 | 0.981 ± 0.039 | 1.22 ± 0.13 | 1.08 ± 0.17 | 1 (active)
O=C(Nc1ccc(NS(=O)(=O)c2ccc(Cl)cc2)cc1)c1ccccc1 | 1 ± 0.082 | 1.03 ± 0.091 | 0.911 ± 0.07 | 0.977 ± 0.03 | 1.26 ± 0.091 | 0.955 ± 0.3 | 1.02 (active)
CCCC1=NN(c2ccc([N+](=O)[O-])cc2)C(=O)C1=CNC1CC1 | 0.833 ± 0.066 | 1.15 ± 0.065 | 0.934 ± 0.056 | 0.999 ± 0.043 | 1.49 ± 0.12 | 1.18 ± 0.2 | 1.01 (active)
COc1ccc2[nH]c(S(=O)Cc3ncc(C)c(OC)c3C)nc2c1 (configuration not stated) | 1.22 ± 0.23 | 1.01 ± 0.26 | 0.909 ± 0.065 | 0.83 ± 0.028 | 1.11 ± 0.27 | 0.934 ± 0.074 | 0.99 (active)
Cc1cccc(NC(=O)CSc2nc(N3CCCCC3)nc3ccccc23)c1 | 0.963 ± 0.088 | 1.11 ± 0.092 | 0.98 ± 0.13 | 0.955 ± 0.055 | 1.22 ± 0.13 | 1.43 ± 0.26 | 0.993 (active)
Cc1ccc(C=Nc2ccc(-c3ccc(N=Cc4ccc(C)o4)c(C)c3)cc2C)o1 | 0.837 ± 0.066 | 0.984 ± 0.087 | 1.01 ± 0.053 | 0.773 ± 0.097 | 0.929 ± 0.041 | 0.894 ± 0.075 | 0.991 (active)
COc1ccccc1OCC(O)CN1CCN(CC(=O)Nc2c(C)cccc2C)CC1.Cl.Cl (configuration not stated) | 0.724 ± 0.11 | 0.982 ± 0.19 | 0.991 ± 0.064 | 0.908 ± 0.064 | 1.05 ± 0.23 | 0.931 ± 0.16 | 0.991 (active)
CC1=NN(c2ccc(C(=O)O)cc2)C(=O)C1=Cc1ccc(-c2cc(C)c(C)cc2[N+](=O)[O-])o1 | 0.951 ± 0.057 | 0.969 ± 0.076 | 0.947 ± 0.073 | 1 ± 0.066 | 0.976 ± 0.07 | 0.92 ± 0.23 | 0.997 (active)
CCSc1nnc(NC(=O)Cc2ccc([N+](=O)[O-])cc2)s1 | 1.04 ± 0.21 | 1.02 ± 0.085 | 0.96 ± 0.097 | 0.926 ± 0.026 | 1 ± 0.096 | 1.07 ± 0.12 | 1 (active)
Nc1nc(=O)n([C@@H]2CS[C@H](CO)O2)cc1F | 1.59 ± 0.24 | 1.3 ± 0.46 | 1.21 ± 0.073 | 0.62 ± 0.15 | 0.98 ± 0.22 | 0.836 ± 0.21 | 1 (active)
Cc1ccc(O)c(N=Nc2ccc(S(=O)(=O)O)cc2)c1 | 1.17 ± 0.11 | 1.15 ± 0.085 | 1.07 ± 0.043 | 1.01 ± 0.12 | 1.08 ± 0.16 | 1.07 ± 0.15 | 1.01 (active)
COC(=O)C1=C(C)NC(=O)CC1c1ccc(Cl)c(Cl)c1 (configuration not stated) | 0.982 ± 0.075 | 0.801 ± 0.065 | 0.957 ± 0.094 | 1.06 ± 0.036 | 1.16 ± 0.15 | 1.23 ± 0.19 | 1.01 (active)
Cc1cccc(OCCn2cc(C=Nn3cnnc3)c3ccccc32)c1 | 1.4 ± 0.11 | 1.12 ± 0.095 | 1.31 ± 0.13 | 0.992 ± 0.059 | 1.23 ± 0.11 | 1.5 ± 0.24 | 0.975 (active)
Nc1ncn([C@H]2C[C@H](O)[C@@H](CO)O2)c(=O)n1 | 1.3 ± 0.11 | 0.995 ± 0.054 | 1.15 ± 0.061 | 1.84 ± 0.32 | 1.09 ± 0.048 | 1.39 ± 0.27 | 0.963 (active)
CC[C@H](C)C(=O)O[C@H]1CCC=C2C=C[C@H](C)[C@H](CC[C@@H]3C[C@@H](O)CC(=O)O3)[C@H]21 | 1.34 ± 0.13 | 1.57 ± 0.14 | 1.04 ± 0.063 | 0.751 ± 0.051 | 1.01 ± 0.061 | 1.1 ± 0.085 | 0.935 (active)
CN1CC[C@H](c2c(O)cc(O)c3c(=O)cc(-c4ccccc4Cl)oc23)[C@H](O)C1 | 0.118 ± 0.009 | 0.0512 ± 0.004 | 0.104 ± 0.01 | 0.0122 ± 0.0028 | 0.0166 ± 0.001 | 0.0196 ± 0.0027 | 0.0463 (inactive)
CN1CCN(C(CNC(=O)c2ccccc2Br)c2ccc(F)cc2)CC1 (configuration not stated) | 0.878 ± 0.047 | 0.967 ± 0.12 | 0.944 ± 0.13 | 1.03 ± 0.053 | 1.06 ± 0.093 | 0.936 ± 0.34 | 1.01 (active)
CC1=NN(c2ccc(Cl)cc2)C(=O)C1=Cc1c(C)nn(-c2ccc(C)cc2C)c1O | 1.01 ± 0.13 | 0.866 ± 0.097 | 0.944 ± 0.051 | 0.891 ± 0.031 | 1.06 ± 0.085 | 1.15 ± 0.17 | 0.998 (active)
COc1ccc(C2=CC(=Cc3cccc(OC)c3OC)C(=O)O2)c(OC)c1 | 1.21 ± 0.3 | 1.06 ± 0.1 | 1.07 ± 0.086 | 1.04 ± 0.028 | 1.27 ± 0.18 | 1.16 ± 0.14 | 1 (active)
CCOc1cccc2sc(=NC(=O)c3ccc(S(=O)(=O)N4CCOCC4)cc3)n(C)c12 | 0.991 ± 0.31 | 1.14 ± 0.16 | 0.989 ± 0.13 | 0.97 ± 0.025 | 1.06 ± 0.14 | 1.27 ± 0.15 | 0.995 (active)
